# Reference: PubChem BioAssay (Tox21)
# Results filed as inconclusive are left out. Unmarked numbers belong to inactive results. Activity calls are given as the source filed them. The call rests on the fitted dose curve; in most records, active means well fitted cell-killing curve with a large enough effect in the repeat runs; inconclusive means weak or mixed curves, or effect the other way; inactive means flat fitted curve, though single readings scatter.
# Assay: qHTS assay to identify small molecule agonists of the constitutive androstane receptor (CAR) signaling pathway - cell viability counter screen (AID 1224836); further: nearly all actives have a fitted effect of over 45% in size
# Settings: HepG2-CYP2B6-hCAR viability, CellTiter-Fluor, 23 h, PK11195 added to every well; series mostly up to 92.4 µM; viability change, negative = cytotoxic: at the top concentration
# Description: U.S. Tox21 Program National Center for Advancing Translational Sciences [NCATS] NIH Chemical Genomics Center [NCGC] U.S. Environmental Protection Agency [EPA] National Institutes of Environmental Health Sciences [NIEHS] National Toxicology Program [NTP] U.S. Food and Drug Administration [FDA] Tox21 Assay Overview: The constitutive androstane receptor (CAR) is a nuclear receptor which regulates multiple drug metabolizing enzymes (DMEs) and transporters. Activating CAR will generally increase the transcription and subsequent translation of CYP2B6 and CYP3A4. These two DMEs represent about 50% of the drug metabolizing potential in the body. […] Recently, there have also been studies performed indicating CARs role in energy metabolism and cancer therapy. Therefore, inducing CARs activity could have a potential effect on diabetes and cancer. Identifying environmental toxins and compounds which modulate CAR, through the use of the Tox21 10K compound collection, will be an important step in determining the toxicity and potential therapeutic effects these factors will have on the human body. To differentiate true CAR agonists from cytotoxic substances, the assay is multiplexed with a cell viability assay.
# Tox21 Assay Protocol Summary: A double-stable (hCAR and CYP2B6-2.2kb) transfected cell line, derived from human hepatoma (HepG2) cells, was utilized for the duration of the quantitative high-throughput screens. The HepG2-CYP2B6-hCAR cells were dispensed at 2500 cells/4 uL/well in 1536-well white solid bottom plates using a Multidrop Combi. After the assay plates were incubated at 37 C/5% CO2 for 4 hrs, 23 nL of compounds at 15 concentrations (from 5-48 columns) or positive control (from 1 to 4 columns) were transferred to the assay plates using a Pintool station. One uL of PK11195 (final concentration = 0.75 uM) was added, using a Flying Reagent Dispenser, inside each well. After a 23 hr incubation period at 37 C/5% CO2, 1 uL of CellTiter-Fluor reagent was added into each well of the assay plates using a Flying Reagent Dispenser. The fluorescence intensity in the plates was then measured using a ViewLux plate reader.
# On the % scale 0 is the no-effect control and ±100 the full control effect; potency means the concentration at half of the fitted maximal effect.
Compound,"viability change, negative = cytotoxic",Potency
O=c1oc2cc(O)ccc2c2oc3cc(O)ccc3c12,15.2%,
O=C(O)c1ccc2cc(C(=O)O)ccc2c1,-13.6%,
CC(C)(C)C1CCC(=O)CC1,0.965%,
O=C1c2ccccc2C(=O)N1SC1CCCCC1,-24.2%,
C=CCCC(=O)/C=C/C1C(C)=CCCC1(C)C (stereo not given),3.12%,
Cc1ccc(C(=O)O)cc1,4.03%,
CC(=O)Oc1cc2c(s1)CCN(C(C(=O)C1CC1)c1ccccc1F)C2 (stereo not given),-10.7% [at 42.5 µM],
CCN(CC)c1ccc2c(-c3ccc(S(=O)(=O)O)cc3S(=O)(=O)[O-])c3ccc(=[N+](CC)CC)cc-3oc2c1,,31.6 µM (active)
CCc1oc2ccccc2c1C(=O)c1cc(I)c(O)c(I)c1,5.75% [at 42.5 µM],
Cc1ccc(C)cc1,0.744%,
Cc1cccc(C)c1NC(=O)c1ccc(N)cc1,-3.46% [at 42.5 µM],
COC(=O)c1ccccc1C,0.961%,
O[C@@H]([C@H](O)[C@H](O)CBr)[C@H](O)CBr,-8.57%,
O=C(O)CCN(C1(C(=O)NO)CCCC1)S(=O)(=O)c1ccc(Oc2ccc(F)cc2)cc1,0.0155%,
Cc1c(C)c2c(c(C)c1O)CC[C@@](C)(CCC[C@H](C)CCC[C@H](C)CCCC(C)C)O2,0.549%,
Oc1cc(Cl)cc(Cl)c1Cl,-17.6%,
c1ccsc1,4.65%,
C/C=C/C=C/COC(=O)C(C)C,-23.9%,
COc1ccc(NC(=O)CC(C)=O)cc1,1.73%,
CC(C)(C)NSc1nc2ccccc2s1,6.21%,

Compound,"viability change, negative = cytotoxic",Potency
Cc1c(F)c(N2CCNC(C)C2)cc2c1c(=O)c(C(=O)O)cn2C1CC1 (stereo not given),-2.39% [at 42.5 µM],
OC12N=C(c3ccccc3)SC1Cc1cc(Cl)ccc12 (stereo not given),-11.5%,
C#C[C@]1(O)CC[C@H]2[C@@H]3[C@H](C)CC4=C(CCC(=O)C4)[C@H]3CC[C@@]21C,-10.6% [at 42.5 µM],
CCCCCCCCCCCCCC[N+](C)(C)C,,23.5 µM (active)
CC(=O)CC(=O)Nc1ccc(S(=O)(=O)O)cc1,3.86%,
O=C(/C=C/c1ccc(O)c(O)c1)O[C@@H](C(=O)O)[C@@H](OC(=O)/C=C/c1ccc(O)c(O)c1)C(=O)O,-12%,
CCCCCC/C=C\CCCCCCCC(=O)O,1.75%,
CC(C)(C)c1csc(-c2cc3cc(OCc4ccccc4CC(=O)O)ccc3o2)n1,-11.7%,
Nc1cc(Cl)c(O)c(Cl)c1,6.88%,
COc1cc(C)ccc1O,3.79%,
CCCCCC(C)OC(=O)COc1ccc(Cl)c2cccnc12 (stereo not given),1.12%,
O=S(=O)(O)c1ccc(Nc2nc(Nc3ccc(/C=C/c4ccc(Nc5nc(Nc6ccc(S(=O)(=O)O)cc6)nc(N(CCO)CCO)n5)cc4S(=O)(=O)O)c(S(=O)(=O)O)c3)nc(N(CCO)CCO)n2)cc1,12.4% [at 42.5 µM],
CCC(COC(=O)CCS)(COC(=O)CCS)COC(=O)CCS,-6.53%,
Cc1cccc(C(=O)O)c1O,11.3% [at 42.5 µM],
CCO[C@@H]1O[C@H](C(COCc2ccccc2)OCc2ccccc2)[C@H](OCc2ccccc2)[C@H]1O (stereo not given in full),4.23% [at 42.5 µM],
FC(F)(F)c1cccc(Cl)c1,6.46%,
OC1CCC(C2CCCCC2)CC1 (stereo not given),1.64%,
COc1cccc(OC)c1C(=O)O,0.141%,
CCCC(=O)OCOC(=O)C1=C(C)NC(C)=C(C(=O)OC)C1c1cccc(Cl)c1Cl (stereo not given),6.89% [at 42.5 µM],
CC(=O)c1ccc(C(C)=O)cc1,-1.71%,
